Results on 15 compounds are retold here after PubChem BioAssay (NCI).

About 83,000 compounds went through this panel and 20% of them were active in at least one assay; those are over-represented in the sample as a whole.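 Step 1: grow cells in 96-well plates. Step 2: add test compound at a single concentration. Step 3: incubate 48 h. Step 4: record percent growth.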 Unmarked numbers belong to inactive results. Calls of active or inactive are those of the source. Rule for the calls: active = growth percent below 10; inactive = the rest.

The subject of the test is MDA-MB-468 breast. Kind of test: NCI-60 one-dose screen, 48 h (100 = growth as untreated, 0 = no growth, -100 = all killed). As to conditions: 10 µM unless noted.

Turning to `O=C(CN1CCN(c2cc(=O)n(-c3ccccc3)c3ccccc23)CC1)Nc1ccc([N+](=O)[O-])cc1`, the growth was 62.1%.
For `Cc1ccc(S(=O)(=O)n2cc(C3C(Cl)C(=O)N3c3ccc(N4CCOCC4=O)cc3)c3ccccc32)cc1` (stereo not given) the value was 67.6%.
Regarding `c1cc2c(cc1-c1cnc3nonc3n1)OCO2`, the growth is 84.6%.
In the case of `COC(=O)C(Sc1ccc(Cl)cc1)C1SC(=S)N(Cc2ccccc2)C1=O` (stereo not given), the growth is 94.7%.
To `CCN(CC)C(=O)C1(C)CCCC2(C)c3cc(OC(C)=O)ccc3CCC12` (stereo not given) belongs 56.9%.
Turning to `O=C1C(Cl)=C(Nc2ccc3cn[nH]c3c2)C(=O)c2ccccc21`, the growth was -82.9% (active).
Take `COc1cc2ccc(C(C)=O)cc2cc1OC`: the growth was 106%.
For `COc1ccc(Nc2cc(C)nc(N3CCN(c4ccnc5cc(Cl)ccc45)CC3)n2)cc1` the value was 21.7%; for `Oc1nc(NCc2ccccc2)sc1/C=C1\C=Nc2ncccc21`, 58.4%; for `Clc1ccc2nc(-c3ccc(-c4ccc(/C=N/NC5=NCCN5)cc4)s3)cn2c1`, 96.1%.
On to `N#Cc1ccc(OC(=O)Nc2c(Cl)cc(Cl)cc2Cl)cc1`, for which the growth was 97%.
For `Nc1cc(C(=O)NC[C@H]2CN(c3ccc(N4CCC(C(=O)O)CC4)cc3)C(=O)O2)ccc1Cl` the value was 99.4%.
To `C=CCn1c(C)nc2cc(Nc3nc(N4CCOCC4)nc4nc[nH]c34)ccc21` belongs 85.1%.
As for `C=CC(=O)Nc1cccc(-c2nc(SC)nc(Nc3cccc(OC)c3)c2C#N)c1`, the growth was 69.7%.
For `COc1cccc(-c2nc3sccn3c2/C=C/C(=O)c2ccc(C(F)(F)F)cc2)c1` the value was 75.6%.
